Laboratory results published in PubChem BioAssay (NCATS).
Records with an inconclusive call do not appear. A number with no mark means an inactive call. Calls follow the shape of the dose curve; as a rule, active = well fitted cell-killing curve with a large enough effect; inconclusive = small, poorly fitted or top-dose-only effect; inactive = flat fitted curve, though single readings scatter. Where a SMILES comes first, the peptide text is derived from it. Bridges are numbered along the chain shown (N, C = ends). [ ]: non-standard residue; d: D form. hArg = N=C(N)NCCCC[C@H](N)C(=O)O; Mpa = O=C(O)CCS

Test: qHTS of pediatric cancer cell lines to identify multiple opportunities for drug repurposing: Primary screen for BT-12 cells (AID 1347101); also: nearly all actives have a fitted effect of over 25% in size
Conditions: BT-12 viability, CellTiter-Glo luminescence, 48 h; series mostly up to 57.3 µM; activity change, negative = cytotoxic: at the top concentration
Excerpt: Drug repurposing or repositioning has been offered as a strategy for drug development in oncology programs. This approach has special potential for childhood cancers and other rare or orphan diseases, where the expected return on new drug development has been a disincentive to pharmaceuticals.
In this project we exploit the poly-pharmacology of drugs to discover new indications via phenotypic screening of a panel of 19 well-characterized cell lines derived from solid tumors seen in children and adolescents. The goal is to identify approved drugs with previously unrecognized anticancer properties that has the potential to reveal new mechanisms and biological processes involved in carcinogenesis or drug resistance. We employed a titration-based paradigm (quantitative high-throughput screening or qHTS), where all compounds were tested at multiple concentrations for their effect on cell viability. Concentration-response curves (CRCs) were derived directly from the primary screen, and both potency and efficacy values were used to identify compounds with robust bioactivity profiles. We screened the NIH Chemical Genomics Center (NCGC) Pharmaceutical Collection (NPC) and Mechanism Interrogation Plate (MIPE) small molecule collections of approved and investigational compounds against these cell lines; and measured metabolically active cells after 48 hours of compound treatment as a proxy for cell viability.
Assay Submitter: Nathalia J. Martinez, National Center for Advancing Translational Sciences, National Institutes of Health, Rockville, MD, USA; email: natalia.martinez@nih.gov
[1] Shen, M et al. Quantitative high-throughput phenotypic screening of pediatric cancer cell lines identifies multiple opportunities for drug repurposing. Oncotarget 2017 Dec 19;9(4):4758-4772. PMID 29435139.
The cells were obtained from University of North Carolina (UNC), Pediatric Preclinical Testing Program (PPT), and Coriell Institute (CI).
qHTS cell viability assay:
Cells were assayed in growth media at a density of 500-1,000 cells/well. Five microliters of cells were dispensed into 1,536-well, white, solid-bottom, TC-treated plates (Greiner Bio One) using a multidrop dispenser and incubated at 37 degrees C, 5% CO2, under a humidified atmosphere for 5 hours. Twenty-three nanoliters of compounds and controls (neutral control DMSO or positive control bortezomib at final concentration of 2.3 µM) were subsequently transferred by Kalypsys pintool. For primary screens, the MIPE collection was tested at 11-point dilutions (final concentrations range from 0.78 nM to 46 µM) and the NPC collection at 8-point dilutions (final concentrations range from 0.59 nM to 46 µM). Compounds tested in follow-up screens were assayed at 11-point dilutions. Cells were incubated for 48 hours, followed by addition of 3 µL of CellTiter-Glo (Promega). After a 15 min incubation at room temperature, samples were analyzed for luminescence intensity using a ViewLux High-throughput CCD imager equipped with clear filters.

SMILES	activity change, negative = cytotoxic
CCCOC(=O)c1ccc(N)cc1	4.92%
COc1ccc(Cc2cnc(N)nc2N)cc1OC	18.4%
C[C@H]1COc2c(C3(N)CC3)c(F)cc3c(=O)c(C(=O)O)cn1c23	-2.63%
Cc1ccc2c(c1)c1c3n2CCNC3CCC1 (stereo not given)	2.08%
NC(=O)c1ccc([N+](=O)[O-])cc1Cl	5.76%
O=C(NCC(O)CO)c1c(I)c(C(=O)NCC(O)CO)c(I)c(N(CCO)C(=O)CO)c1I (stereo not given)	4.78%
CN/C(=C\[N+](=O)[O-])NCCSCc1csc(CN(C)C)n1	9.47%
C[N+]1(C)CCCC(OC(=O)C(O)(c2ccccc2)c2ccccc2)C1 (stereo not given)	-4.93%
NC(=O)[C@@H]1CSSCCC(=O)N[C@@H](CCCCN=C(N)N)C(=O)NCC(=O)N[C@@H](CC(=O)O)C(=O)N[C@@H](Cc2c[nH]c3ccccc23)C(=O)N2CCC[C@H]2C(=O)N1 ([Mpa][hArg]GDWPC-NH2; disulfide 1-7)	-4.62%
CC(=O)Nc1ccccc1	8.53%
CN(C/C=C/C#CC(C)(C)C)Cc1cccc2ccccc12	-11.4%
CC(=O)N[C@@H](Cc1ccc(O)cc1)C(=O)O	1.03%
C[C@@H]1O[C@@H](OC[C@H]2O[C@@H](Oc3c(-c4ccc(O)c(O)c4)oc4cc(O)cc(O)c4c3=O)[C@H](O)[C@@H](O)[C@@H]2O)[C@H](O)[C@H](O)[C@H]1O	-0.731%
CC(=O)OCC(=O)[C@@]1(O)CC[C@H]2[C@@H]3CCC4=CC(=O)C=C[C@]4(C)[C@@]3(F)[C@@H](O)C[C@@]21C	1.23%
CC(O)CCCCn1c(=O)c2c(ncn2C)n(C)c1=O (stereo not given)	6.71%
CCCCC1(COC(=O)CCC(=O)O)C(=O)N(c2ccccc2)N(c2ccccc2)C1=O	6.13%
CCCCCOC(=O)Nc1nc(=O)n([C@@H]2O[C@H](C)[C@@H](O)[C@H]2O)cc1F	15.7%
O=c1[nH]cnc2nc[nH]c12	18.1%
C=CCN1C[C@H](C(=O)N(CCCN(C)C)C(=O)NCC)C[C@@H]2c3cccc4[nH]cc(c34)C[C@H]21	6.08%
O=c1[nH]c(=O)c2ccccc2o1	9.66%

SMILES	activity change, negative = cytotoxic
Cc1ccc(S(=O)(=O)NC(=O)NC2CCCCCCC2)cc1	5.23%
Cc1c(NC(C)C)c(=O)n(-c2ccccc2)n1C	13.5%
COc1ccccc1OCC(O)CO (stereo not given)	9.33%
O=C(O)CCCCC1CCSS1 (stereo not given)	17.9%
CC(C(=O)O)c1ccc2c(c1)Cc1cccnc1O2 (stereo not given)	6.8%
O=C(/C=C/c1ccc(O)c(O)c1)O[C@@H]1C[C@@](OC(=O)/C=C/c2ccc(O)c(O)c2)(C(=O)O)C[C@@H](O)[C@@H]1O	2.56%
Cc1c(C)c2c(c(C)c1OC(=O)c1cccnc1)CC[C@@](C)(CCC[C@H](C)CCC[C@H](C)CCCC(C)C)O2	7.96%
O=C(O)/C=C/c1ccc(Cn2ccnc2)cc1	9.03%
Cc1[nH]c(C)c(Cl)c(=O)c1Cl	8.38% [at 20.1 µM]
CC(=O)NCc1c(I)c(NC(C)=O)c(I)c(C(=O)O)c1I	13.9%
O=C(CN1CCNCC1)NC1CCCCC1	0.599%
C/C(=C(\CCO)SS/C(CCO)=C(\C)N(C=O)Cc1cnc(C)nc1N)N(C=O)Cc1cnc(C)nc1N	8.51%
Cn1c(=O)c2c(ncn2CCO)n(C)c1=O	-1.72%
NNC(=O)CP(=O)(c1ccccc1)c1ccccc1	7.29%
CC(C)(C)C(=O)OCOC(=O)[C@@H]1N2C(=O)[C@@H](NC(=O)[C@H](N)c3ccccc3)[C@H]2SC1(C)C	1.92%
Cc1cc(C)c(NC(=O)CN(CC(=O)O)CC(=O)O)c(C)c1Br	8.72%
Cc1cccc(C(=O)O)c1O	7.64%
O=C(OOC(=O)c1ccccc1)c1ccccc1	2.42%
C[N+](C)(C)CC[N+]1(C)Cc2c(Cl)c(Cl)c(Cl)c(Cl)c2C1	2.6%
CC(=O)N[C@H]1[C@H]([C@H](O)[C@H](O)CO)OC(C(=O)O)=C[C@@H]1N=C(N)N	2.73%
